High-throughput results: PubChem, several laboratories
Most compounds without a hit are left out; they make up all but 12% or so of the library.
KCC2 mod – KCC2 cotransporter modulators, thallium flux, primary screen, cell-based, HEK293 KCC2, FluoZin-2 fluorescence, MLSMR; Solute carrier family 12 member 5 (Homo sapiens), Q9H2X9; KCC2 cells, thallium flux FluoZin-2 fluorescence; B-score of Tl+ flux slope (higher = more flux/activation; lower = inhibition) at 10 µM; actives 2.2% (n = 190,000); AID 1456, 2008;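 active means thallium flux slope and its plate-corrected score both differing from the plate sample mean at a set confidence after two filtering rounds, in either direction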;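 further: slope of fluorescence scaled to starting intensity during 10 to 20 s after thallium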
m-calpain inh – inhibitors of pig calpain II, primary screen, biochemical, fluorogenic peptide substrate, 1536-well; purified calpain II, 30 min; actives 0.37% (n = 220,000); inhibition, % at 16 µM;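 active means inhibition above about 50%, limit read from the data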
L major viab – Leishmania major promastigote growth inhibition, primary screen; actives 9% (n = 200,000); inhibition, % at 10 µM; Leishmania major promastigotes, resazurin fluorescence viability; in the data active means inhibition above about 50%;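 further: promastigotes grown with compound for 44 hours at 28 °C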
ROMK primary – ROMK potassium channel modulators, primary screen, cell-based, thallium flux, MLSMR library | actives 2% (n = 130,000) | Tet-inducible ROMK, thallium flux fluorescence; actives lie on both sides | B-score at 10 µM | ATP-sensitive inward rectifier potassium channel 1 (Homo sapiens), P48048;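 active means signal ratio slope over the read window, or its plate-corrected B-score, at least 3 SD from the plate mean, either direction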;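 further: B-score of the F/F0 ratio slope over 7 to 12 s after thallium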
Target sequence (P48048 whole entry, looked up): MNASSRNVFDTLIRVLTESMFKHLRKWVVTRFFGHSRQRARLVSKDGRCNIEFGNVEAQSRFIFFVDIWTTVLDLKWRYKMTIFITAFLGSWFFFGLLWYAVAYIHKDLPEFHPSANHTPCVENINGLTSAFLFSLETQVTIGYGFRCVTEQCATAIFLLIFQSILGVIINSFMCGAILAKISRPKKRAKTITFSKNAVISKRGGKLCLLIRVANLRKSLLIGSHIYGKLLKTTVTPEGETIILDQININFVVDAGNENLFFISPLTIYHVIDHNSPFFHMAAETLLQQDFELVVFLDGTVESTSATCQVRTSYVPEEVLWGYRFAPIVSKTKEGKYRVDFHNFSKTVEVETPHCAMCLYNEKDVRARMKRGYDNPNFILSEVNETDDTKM
WT yeast gro inh – growth inhibition of WT strain, primary screen, mitochondrial fusion inhibitor project, WT and mutant strains, chemical genetic; AID 1362, 2008; mitochondrial fusion phenotypic screen; actives 2.1% (n = 190,000); inhibition, % at 10 µM; in the data active means inhibition above about 58%; tested in S. cerevisiae
KCC2 secondary – KCC2 modulators in sodium-free buffer, confirmation, cell-based, HEK293 KCC2, thallium flux, secondary assay | shares compounds with KCC2 mod | FluoZin2 fluorescence; active compounds read high | normalised thallium flux (F/F0 slope) at 10 µM | actives 15% (n = 3,700) | AID 1713, 2009;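 active means thallium flux slope above the same plate's solvent-only control mean plus 3 SD; inconclusive means the two replicate wells disagree; inactive means no significant difference from solvent-only control wells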
KCC2 bumet counter – thallium flux persisting under bumetanide in KCC2 cells, confirmation, counter-screen for KCC2 modulator project, cell-based, HEK293 KCC2, FluoZin2, secondary assay 3; normalized thallium flux at 10 µM; actives 49% (n = 3,700); AID 1714, 2009; shares compounds with KCC2 mod; HEK293-KCC2 + bumetanide/ouabain; active compounds read high;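 active means thallium entry rate above the same plate's blocked-transporter control wells by more than 3 SD; inconclusive means the two repeat wells disagree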;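 further: raw slope of fluorescence over initial fluorescence between 10 and 20 s after thallium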
KCC2 secondary2 – KCC2 modulators without ouabain present, confirmation, cell-based, HEK293 KCC2, thallium flux, FluoZin2, secondary assay 2; AID 1715, 2009; normalized thallium flux at 10 µM; shares compounds with KCC2 mod; actives 23% (n = 3,700); thallium flux FluoZin2 fluorescence; actives lie on both sides; F/F0 rise rate, 10–20 s post-thallium;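 active means thallium flux slope more than 3 SD above or below the plate's solvent-only control mean, mostly below; inconclusive means the two repeat wells disagreed; inactive means no significant shift from solvent-only controls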;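 further: raw slope with 0.1% DMSO as baseline and bumetanide as block control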
HEK293 Tl flux – thallium flux modulation in parental HEK cells, confirmation, counter-screen for KCC2 modulator project, cell-based, counterscreen 1; thallium flux rate (normalised fluorescence) at 10 µM; HEK293 parental cells, thallium flux FluoZin2, ouabain; baseline-ratio fluorescence slope, 10–20 s after thallium; actives 46% (n = 3,700); shares compounds with KCC2 mod; AID 1716, 2009;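 active means thallium flux rate significantly above the same plate's solvent-only control wells, beyond their mean plus 3 SD; inconclusive means the two replicate wells gave conflicting results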
KCC2 ouabain – KCC2 inhibitors and activators, ouabain retest, confirmation, HEK-KCC2 cells. actives 48% (n = 3,700). HEK293-KCC2, thallium flux FluoZin2 fluorescence; bidirectional: low = inhibitor, high = activator. shares compounds with KCC2 mod. raw Tl+ flux slope (below DMSO = inhibition, above = activation) at 10 µM;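 active means thallium flux slope beyond 3 SD from same-plate DMSO control mean in most replicates, usually higher, sometimes lower; inconclusive means repeat tests gave conflicting results; inactive means no significant difference from controls in most replicates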;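 further: slope of initial-normalized fluorescence between seconds 10 and 20 after thallium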
HEK counter2 – native HEK Tl+ uptake effects, second counter-screen – HEK cells, counterscreen 2, counter-screen for KCC2 modulator project, confirmation; shares compounds with KCC2 mod; HEK293 parental, thallium flux FluoZin-2 fluorescence slope; thallium flux slope at 10 µM; actives 33% (n = 3,700);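 active means thallium flux slope above the same plate's solvent-control mean plus 3 SD in both duplicate wells; inconclusive means duplicate wells that disagreed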;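 further: run without ouabain in cells lacking the KCC2 cotransporter; slope of fluorescence scaled to its starting value between 10 and 20 s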
Active calls of the source: *; i = inactive; ? = inconclusive; . = not tested or not shown.

SMILES	KCC2 mod	m-calpain inh	L major viab	ROMK primary	WT yeast gro inh	KCC2 secondary	KCC2 bumet counter	KCC2 secondary2	HEK293 Tl flux	KCC2 ouabain	HEK counter2
COc1ccc2sc(N(CCCN(C)C)C(=O)c3nc4ccccc4s3)nc2c1	0.95	19	-1	-0.49	9	.	.	.	.	.	.
CCOC(=O)c1cnc(-c2cccc(OC)c2)[nH]c1=O	.	-40	-2	.	-5	0.0067	?	0.034	0.0083	0.019	0.011
CCN(Cc1ccccc1)S(=O)(=O)c1ccc(C(=O)Nc2nnc(C3CC3)o2)cc1	3.6*	-20	98*	.	48	0.012	0.019*	0.034	?	?	0.012
O=C(CSc1nnc(CNc2ccc(F)cc2)o1)c1ccccc1	-3.8*	10	-3	-0.77	-1	0.0063	0.006	0.029	0.0069	0.017	0.0093
CCCN1C(=O)/C(=C/c2ccc(C)o2)NC1=S	83*	-24	5	0.1	0	0.022*	0.12*	?	0.05*	0.085*	0.018*
CCOC(=O)c1c(C)[nH]c(N=Nc2ccccc2)c1C	5.2*	25	6	.	75*	0.01	0.0097*	0.036	0.0091*	?	?
O=C(NC(=S)NCCC1=CCCCC1)c1ccc(Br)o1	59*	23	-8	-0.61	76*	?	0.066*	0.075*	0.077*	0.077*	0.07*
Cc1ccccc1Cn1nc(C)c(NC(=O)c2noc3c2CCc2ccccc2-3)c1C	-3.8*	27	6	.	40	0.0085	0.0068	0.033	0.0081	0.019	0.011
Cc1ccc(CNC(=O)CSCC(=O)O)cc1	-0.064	-34	-4	.	-7	.	.	.	.	.	.
N#Cc1nc(COc2ccccc2Cl)oc1NCc1cccnc1	-3*	-22	0	.	-6	0.007	0.0061	0.03	0.0071	0.022*	0.0092
OC(CNCc1ccc(F)cc1)(c1ccc(F)cc1)c1ccc(F)cc1	0.51	27	7	.	-6	.	.	.	.	.	.
Cc1ccccc1NC(=O)C1CC(=O)N(Cc2ccccc2)C1 (centres undefined)	-1.1	-16	-8	0.0014	-8	.	.	.	.	.	.
COC(CNC(=O)c1cccc(-n2c(=S)[nH]c3cc(Cl)ccc3c2=O)c1)OC	4.4*	-30	-8	0.84	-14	?	0.021*	0.034	0.015*	?	0.012*
CCOc1ccccc1Nc1nnc(C)c(=O)[nH]1	.	-5	3	0.075	3	.	.	.	.	.	.
O=C(Nn1c(-c2ccncc2)nc2ccccc2c1=O)c1ccccc1Br	1.1	-22	3	-0.19	-10	.	.	.	.	.	.
O=C(CNC(=O)/C(=C\c1ccc(Br)cc1)NC(=O)c1ccccc1)OCc1ccccc1	-6.1*	-21	4	.	8	0.0066	0.0046	0.021*	0.0077	0.012*	0.01
O=C(c1ccc(Cl)c(S(=O)(=O)N2CCCC2)c1)N1CCN(c2ccccc2F)CC1	-1.5	-2	-5	-2.3	16	.	.	.	.	.	.
COc1ccc(S(=O)(=O)NCCN2CCOCC2)c2ccccc12	.	-57	6	-0.32	4	0.0095	0.0064	0.031	0.007	0.023	0.0097
COc1cccc(CN(C)C(=O)c2cc(COc3c(F)cccc3F)on2)c1	.	26	5	0.72	11	0.007	0.0037	0.025*	?	0.014*	0.0089
COCCn1c(-c2ccccc2Cl)nc2c(c(=O)c3ccccc3n2C)c1=O	-4.8*	-23	23	-0.28	13	?	0.0047	0.021*	0.0058*	0.01*	0.0089
O=C(NCc1ccc(F)cc1)C(=O)Nc1nc(C23CC4CC(CC(C4)C2)C3)cs1	8.9*	2	25	-0.46	44	0.0054	0.038*	0.033	0.021*	0.034*	0.018*
COc1ccc(/C=C/C(=O)Nc2cc(S(=O)(=O)N3CCOCC3)ccc2N2CCCC2)cc1OC	-1.5	-39	19	0.064	-7	.	.	.	.	.	.
COc1ccccc1-n1cnnc1SCC(=O)NCC1CCCO1 (centres undefined)	0.0074	18	0	-0.046	13	.	.	.	.	.	.
O=C(NC(C(=O)N/N=C/c1ccccc1)c1n[nH]c(=O)c2ccccc12)c1ccccc1 (centres undefined)	-0.68	-54	10	.	-10	.	.	.	.	.	.
Cc1ccc(O)c(N=Cc2sc3ccccc3c2Cl)c1	0.17	18	22	.	3	.	.	.	.	.	.
SMILES	KCC2 mod	m-calpain inh	L major viab	ROMK primary	WT yeast gro inh	KCC2 secondary	KCC2 bumet counter	KCC2 secondary2	HEK293 Tl flux	KCC2 ouabain	HEK counter2
Cc1ccc(NC(=O)CSc2nc3ccccc3c(=O)n2CCCC(=O)NCCCN2CCOCC2)cc1C	-0.97	-95	3	-1.4	5	.	.	.	.	.	.
CC1CCC/C(=N\NC(=O)COc2ccccc2Cl)C1 (centres undefined)	-0.0064	21	-9	.	13	.	.	.	.	.	.
O=C(NC(=S)Nc1nc(-c2ccc(Br)cc2)cs1)c1ccco1	5.5*	-37	-5	1.6	-4	0.0063	0.0078*	0.029	0.011*	0.021	0.011*
CCCC(=O)NC(=S)Nc1ccc(N2CCN(C(=O)c3cccs3)CC2)cc1	-0.021	26	-5	-0.33	1	.	.	.	.	.	.
O=C(NC(=S)N1CCN(c2ccc(F)cc2)CC1)c1cccs1	32*	5	-3	2.6	52	0.012*	0.12*	0.11*	0.12*	0.11*	0.11*
Nc1nc(N2CCN(C(c3ccccc3)c3ccccc3)CC2)n[nH]1	0.22	1	-5	-0.69	6	.	.	.	.	.	.
C/C(=N\NC(=O)Cn1nc(C)c(Br)c1C)c1cccs1	-0.23	1	-5	0.9	-10	.	.	.	.	.	.
Fc1ccccc1COc1ccc(Br)cc1CNCc1ccncc1	-3.3*	57*	100*	-2.2	-17	?	0.0057	0.034	0.0068	0.014*	0.01
Cc1ccc(NC2=C(N3CCOCC3)C(=O)c3ccccc3C2=O)cc1	.	24	2	.	11	0.0055	0.005	0.026*	0.008	?	0.011
